Screening results deposited in PubChem by Sanford-Burnham Center for Chemical Genomics.
SKN-1 inh: suppressors of acrylamide-induced Pgst-4::GFP reporter in worms, primary screen, SKN-1 inhibitor project, whole organism, uHTS, GFP/RFP fluorescence ratio, strain VP596. AID 624304, 2012. C. elegans VP596 Pgst-4::GFP/RFP ratio, 24 h. inhibition, % at 21.8 µM. 360,000 tested, 0.49% active;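 active = interference check ratio from 0.5 to 1.5 plus GFP to RFP signal ratio inhibition reaching or exceeding a fixed threshold, cut at about 30% in these data, passing the limit was not always enough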
CRFR2-BP ag: agonists of CRF-BP/CRF-R2 complex, primary screen, cell-based, HEK293, calcium dye fluorescence, uHTS. activation, % at 13.2 µM. calcium dye fluorescence (FLIPR); percent of saturating CRF peptide response. AID 588473, 2011. CRF-binding protein / CRF receptor 2 complex (human). 350,000 tested, 0.46% active;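 active = activation of at least 50%, plus an integration ratio under a set limit after plate pattern correction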;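 note: plate controls were neutral control wells without compound for no effect and CRF at EC100 for full effect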
CRFBP-R2 block: antagonists of CRF-BP/CRF-R2 complex, primary screen, cell-based, HEK293, calcium dye fluorescence, uHTS; CRF-induced calcium fluorescence; inhibition, % at 11.8 µM; 350,000 tested, 0.59% active; AID 588475, 2011;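 active = inhibition of the ligand-induced calcium signal above about 50% at the single tested concentration, limit read from the data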
iPSC survival up: enhancers of single-cell hiPSC survival, primary screen, ATPlite luminescence; 100% = ROCK inhibitor wells, 0% = DMSO; survival enhancement, % at 20 µM; 360,000 tested, 0.044% active; AID 602274, 2012; in the data active = survival enhancement above about 18%;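 note: cells exposed to compounds for 16 hours before the ATP read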
TAG inh: inhibitors of triacylglycerol accumulation, primary screen, cell-based, uHTS, fluorescence, H9c2; H9c2 cells, Nile Red lipid (TAG) fluorescence; cells loaded with 200 µM oleic acid; inhibition, % at 12.5 µM; 230,000 tested, 0.66% active; AID 651582, 2012;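 active = pattern-corrected inhibition of lipid staining of at least 50% with the nuclear-stain viability signal not falling by more than 50%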;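 note: 0% = DMSO wells and 100% = triacsin C control wells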
Cardio protect: cardioprotection against H2O2-induced cell death, primary screen, uHTS, H9c2 cells, ATPLite luminescence | protection from H2O2 cell death, % at 20 µM | 360,000 tested, 0.63% active | H9c2 cardiomyocytes, H2O2 injury protection, 2 h;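 active = compounds giving at least 50% protection of heart cells from peroxide-induced death in the single-dose screen, raw or plate-pattern-corrected value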;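 note: 0% = DMSO wells with peroxide and 100% = DMSO wells without peroxide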
* = called active by the depositor; · = no result shown. Only some compounds are listed: those with a hit (about 2.5% of all), similar ones and a draw of the others.

SMILES | SKN-1 inh | CRFR2-BP ag | CRFBP-R2 block | iPSC survival up | TAG inh | Cardio protect
O=C(CCc1nc2ccccc2c(=O)[nH]1)NNC(=O)COc1ccc(Br)cc1 | 26.6 | -0.6 | 0.9 | -0.2 | 1.4 | 44.9
O=[N+]([O-])c1cc(Cl)ccc1-c1nc(-c2ccccc2)no1 | 18.8 | 0.9 | -27.1 | -1.5 | · | -13.4
FC(F)(F)c1cnc(-c2cnc3c(-c4ccc(Cl)cc4)cnn3c2)c(Cl)c1 | -4.5 | 8.1 | -43.7 | -1.4 | · | -14.2
O=C(NCCc1cn[nH]c1)C1CCC(=O)N(CCc2cccc(F)c2)C1 (stereo not drawn) | 6.2 | -0.7 | 103.5* | -0.5 | · | 2.3
N#C/C(=C\c1ccco1)Sc1nc2ccccc2s1 | 44.5* | 0.9 | -3.7 | 0.0 | · | 1.3
COc1ccc(C(=O)N(C)Cc2ccc(C)o2)cc1OC1CCN(C(C)=O)CC1 | -10.7 | 2.8 | -12.8 | 0.1 | -14.1 | -2.2
CC(C)CN(CC(C)C)S(=O)(=O)N1CCC(C(=O)NCCc2ccc(Cl)cc2)CC1 | 9.7 | 1.0 | 6.1 | 5.1 | · | -0.1
Cc1ccc(CCNC(=O)C2CCC(=O)N2C(C)C)cc1 (stereo not drawn) | 8.3 | 9.7 | -22.2 | 0.8 | · | 5.3
CC(C)CC(N)c1csc(NC(=O)C(c2ccccc2)c2ccccc2)n1 (stereo not drawn) | 4.6 | · | · | -5.2 | 123.2 | -27.4
CC(C)n1c(O)c(N=NC(=O)C2COc3ccccc3O2)c2ccccc21 (stereo not drawn) | 4.3 | -5.7 | 68.4* | -0.6 | -11.0 | 26.7
COc1ccc(CCNc2nc(N3CCCCC3)nc(N3CCCCC3)n2)cc1OC | 17.1 | 0.2 | 74.0* | 10.0 | 6.5 | -3.4
COc1ccc(NC(=O)/C(Cl)=C(/Cl)S(=O)(=O)Cc2ccc(C)cc2)cn1 | 19.9 | 5.8 | -23.7 | 22.9* | 99.4 | -39.2
Cc1ccc(C(=O)OCc2cc(=O)n3ccsc3n2)s1 | -0.7 | 2.0 | -18.1 | 18.5* | 2.3 | 31.6
COc1cccc(NC(=O)CN(C)C(=O)c2ccc3c(c2)C(=O)N(CCC(C)C)C3=O)c1 | -12.7 | 0.0 | -4.6 | -1.2 | 3.2 | -9.5
Oc1cc2c(cc1O)[C@H]1c3ccc(O)c(O)c3OC[C@@]1(O)C2 | 37.3* | 0.5 | 13.1 | -2.2 | 9.9 | 14.6
Cc1cc(C(=O)N2CCC2(C)C(=O)NS(=O)(=O)c2ccccc2Cl)nn1C (stereo not drawn) | 2.2 | · | · | -0.6 | 4.8 | 4.2
CN(Cc1ccccc1)C(=O)c1cccc(NC(=O)Cc2cccc(NC(=O)C3CCN(C(=O)C4CCC4)CC3)c2)c1 | 19.9 | -1.2 | 10.2 | 1.3 | 8.1 | 17.7
C=CCNC(=O)c1cccc2c1C(=O)c1ccc(N3CCOCC3)cc1S2(=O)=O | 7.2 | 3.7 | 98.0* | -3.0 | -1.3 | 14.9
CCC(C)(C)NC(=O)C(c1ccc(OC)cc1)N(C(=O)CCC(=O)Nc1cc(C)on1)C1CC1 (stereo not drawn) | -11.5 | -0.4 | 1.9 | 0.0 | · | 1.4
CN(C)c1ccc(/C=C(\C#N)C(=O)Nc2nc3c(s2)CCN(Cc2ccccc2)C3)cc1 | 45.3* | 345.2* | -459.0 | 2.8 | -87.5 | -12.1
Cc1cccc(C)c1NC(=O)CNC(=O)c1c(-c2ccccc2)noc1C | -10.9 | 1.4 | -7.5 | -0.5 | 0.1 | 1.1
CCCCOC(=O)Nc1ccc(C(C)C)cc1 | 33.3* | 0.9 | -9.0 | -0.6 | 7.7 | -17.7
CN(C)CCN1CCN(C(c2ccnc3ccccc23)c2nnnn2-c2ccc3c(c2)OCCO3)CC1 (stereo not drawn) | -0.8 | · | · | 0.3 | · | ·
COc1ccc(CNC(=O)CN(C)S(=O)(=O)c2ccc3c(c2)n(C)c(=O)c(=O)n3C)cc1 | 1.6 | -0.8 | 69.3* | -0.4 | · | 4.8
O=C(Nc1ccc(F)c(Cl)c1)c1cc(C2CCCN(C(=O)c3cccs3)C2)on1 (stereo not drawn) | 0.3 | · | · | -2.3 | -0.4 | -1.9
SMILES | SKN-1 inh | CRFR2-BP ag | CRFBP-R2 block | iPSC survival up | TAG inh | Cardio protect
O=C(NC(C(=O)N/N=C/c1cccnc1)c1n[nH]c(=O)c2ccccc12)c1ccccc1 (stereo not drawn) | -10.7 | 95.9* | -58.5 | 0.0 | -1.8 | 12.4
O=C(CSc1ncn[nH]1)Nc1ccc(Cl)c(Cl)c1 | 44.4* | 0.0 | 8.0 | -2.5 | -9.2 | -6.2
CC(=O)Nc1cccc(-c2cc(NC=O)c3ncc(-c4ccc(C(C)=O)cc4)n3c2)c1 | 17.1 | · | · | -2.5 | 11.7 | 92.8*
CCCC(=O)OCCNc1cc(Sc2nccn2C)c2nonc2c1[N+](=O)[O-] | 8.2 | -1.5 | 51.9* | -0.7 | · | -19.7
COc1ccc(/C=N/N2CCOCC2)cc1COc1ccc(Cl)cc1 | 2.4 | 2.3 | -14.3 | 1.4 | · | 2.0
Cc1ccc(NC(=O)CSC2=C(C#N)C(c3ccco3)CC(=O)N2)cc1 (stereo not drawn) | -13.8 | -0.1 | 109.0* | -2.6 | 1.5 | -4.4
COc1ccc(CN(C(=O)c2oc3ccccc3c2C)C2CCS(=O)(=O)C2)cc1 (stereo not drawn) | 36.0* | -0.8 | -0.8 | -1.7 | 4.1 | 8.7
COc1ccc(CN=Cc2[nH]c3ccc(Br)c(Cl)c3c2O)cc1 | -13.0 | 15.8 | -39.3 | -0.5 | · | -5.8
Cc1ccc(-c2nnc(NCc3ccccc3)c3ccccc23)cc1 | 2.2 | -0.7 | 38.9 | -0.9 | · | -11.0
CC1(C)CC(=O)C2=C(C1)OC(/N=C/N1CCCC1)=C(C#N)C2c1ccccc1 (stereo not drawn) | -15.3 | 2.4 | 103.5* | -0.5 | -1.0 | -0.7
COCCN1C(=O)/C(=C/c2ccc(N3CCCC3)cc2)SC1=S | 48.7 | 265.1* | -212.1 | -2.0 | -149.2 | -29.0
O=S(=O)(Nc1cccnc1)c1ccc(Cl)cc1 | -4.1 | 0.4 | 4.4 | -1.0 | 14.0 | 4.2
COc1ccc(CCNc2c3ccccc3nc3ccccc23)cc1OC | 4.3 | 0.7 | 3.8 | -0.5 | 55.4* | -3.2
COCCn1nnnc1CN(CCc1ccccc1)Cc1cc2cc(OC)ccc2[nH]c1=O | 0.6 | 15.0 | -40.1 | -3.5 | · | 64.0*
Cc1ccc(N2CC(C(=O)NCc3n[nH]c(=O)c4ccccc34)CC2=O)cc1 (stereo not drawn) | 2.8 | -0.3 | 28.3 | -0.3 | -19.1 | 47.0
Oc1[nH]c2ccccc2c1N=Nc1ccc(F)cc1 | -37.7 | 62.3* | -58.6 | -1.2 | · | -3.9
CC(=O)Nc1cc(-c2cccc(N)c2)cn2c(-c3ccc(C(C)=O)cc3)cnc12 | -2.5 | · | · | -0.5 | 7.2 | 39.0
O=C(Nc1ccc(Br)cc1)c1ccc(N2C(=O)C3CC=C(Cl)CC3C2=O)cc1 (stereo not drawn) | 9.2 | -0.1 | -2.7 | -0.1 | 2.1 | -10.6
CN(C)c1c([N+](=O)[O-])ncn1C | -3.6 | 0.3 | 53.7* | 2.5 | -2.2 | 1.5
Nc1c(C(=O)NC2CCCC2)c2nc3ccccc3nc2n1/N=C/c1ccco1 | -9.7 | 2.0 | -11.2 | 6.0 | 27.5 | 50.0*
CC(=O)N1CCN(CC(=O)Nc2ccccc2Sc2ccccc2)CC1 | 8.9 | 4.2 | -7.5 | 0.1 | -15.4 | -12.3
COc1ccccc1CN1CC(=O)N2CSC[C@H]2C1=O | 9.8 | -0.2 | 2.3 | 1.0 | · | 1.1
